High-throughput results (PubChem BioAssay)
Shown are actives, neighbours in structure and some others; about 5.9% of the full set was active somewhere.
ATXN2 expr inh = Primary qHTS for Inhibitors of ATXN expression; HEK-293 ATXN2-luciferase reporter, luminescence, 24 h; Potency, µM (titrated, usually from 57 µM), without a hit: top-dose activity change, negative = inhibition, most hits filed as inhibitors; 360,000 compounds, 0.72% hits; AID 1745845, 2022; also: % is scaled to controls: 0 for no effect and ±100 for the full control effect; nearly all actives have a fitted effect of over 55% in size
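ATXN2-luciferase reporter cells (luciferase flanked by upstream and downstream ATXN2 gene portions) were treated 24 h at 37 °C with compounds at up to 57 uM. SteadyGlo luminescence gave expression; GF-AFC fluorescence gave viability.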
TGFb inhibitor = qHTS for Inhibitors of TGF-b | HepG2 CAGA-GFP TGF-b/SMAD3 reporter, GFP fluorescence, 18 h; TGF-beta stimulated, 500 pg/mL final | 410,000 compounds, 1.2% hits | Potency, µM (top dose mostly 46.1 µM), without a hit: top-dose activity, negative = inhibition, most hits filed as inhibitors; also: % is scaled to controls: 0 for no effect and ±100 for the full control effect; nearly all actives have a fitted effect of over 65% in size
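TGF-beta reporter screen: HEPG2 CAGA-GFP, 1% FBS, 500 pg/mL TGF-beta final, 18 h; per-cell GFP summed per well; curves fitted and categorized by class.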
KB-V1 cytotox = qHTS assay for MDR1-selective chemotherapeutics: Primary screen using the drug-selected MDR subline cells KB-V1 | Potency, µM (titrated, usually from 46.1 µM), actives largely listed as cytotoxic | 400,000 compounds, 3.4% hits | KB-V1 MDR cells viability, CellTiter-Glo, 72 h | AID 1347076, 2019; also: % is scaled to controls: 0 for no effect and ±100 for the full control effect; nearly all actives have a fitted effect of over 60% in size
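Potencies derive from concentration-effect curves fitted to normalized luminescence (CellTiter-Glo) of KB-V1 cells treated for 72 h at 37 degrees C in phenol-red-free DMEM containing 10% FBS.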
S2 tox = Viability Counterscreen for Primary qHTS for Inhibitors of ATXN expression; S2 cells (HEK-293 line with an ATXN2-luciferase reporter) viability, CellTiter-Fluor protease fluorescence, 24 h; 400,000 compounds, 0.49% hits; Potency, µM (top dose mostly 56.7 µM), usual class: cytotoxic; also: nearly all actives have a fitted effect of over 40% in size
HepG2 tox = qHTS for Inhibitors of TGF-b: Cytotox Counterscreen; HepG2 CAGA-GFP viability, ATP luminescence, 18 h; 410,000 compounds, 0.76% hits; Potency, µM (highest dose often 46.1 µM), inactives show at the top dose activity change, negative = cytotoxicity, hits mostly cytotoxic
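HepG2 CAGA-GFP cells (1000/well, DMEM with 1% FBS) received compound, then TGF-beta at 500 pg/mL final, and were incubated 18 hours at 37 degrees C. Viability was read by CellTiter-Glo luminescence. Media-only wells were set as complete cell-killing and DMSO as no toxicity.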
KB-3-1 tox = qHTS assay for MDR1-selective chemotherapeutics: Primary screen using the parental adenocarcinoma cell KB-3-1; 400,000 compounds, 1.4% hits; Potency, µM (titrated, usually from 46.1 µM), hits mostly cytotoxic; KB-3-1 viability, CellTiter-Glo ATP luminescence, 72 h; also: % is scaled to controls: 0 for no effect and ±100 for the full control effect; nearly all actives have a fitted effect of over 60% in size
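Parental KB-3-1 adenocarcinoma cells in phenol-red-free DMEM with 10% FBS were pin-treated with compounds at several concentrations, incubated 72 h at 37 °C, and viability read by CellTiter-Glo luminescence; concentration-effect curves were fitted after normalization.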
* marks the source's active call; other numbers are inactive results; i = inactive; ? = inconclusive; / = no result shown; ! = not confirmed by another sample. Calls follow the shape of the dose curve; as a rule, active = well fitted curve in the direction sought with a large enough effect; inconclusive = small, poorly fitted or top-dose-only effect, or another doubt; inactive = no such curve, though single readings can be large; an effect the other way counts as inactive or inconclusive. Potency is read from the fitted curve at half-maximal effect.

SMILES	ATXN2 expr inh	TGFb inhibitor	KB-V1 cytotox	S2 tox	HepG2 tox	KB-3-1 tox
c1cc2c(cc1NC1=NCCO1)CCCC2	7.3%	?	?	?	-4.9%	14.6µM*
COc1ccccc1CNc1nc(NCc2ccccc2SC)c2sccc2n1	?	?	?	?	-54.8%	?
CCCOC(=O)c1c(N)n(Cc2cccs2)c2nc3ccccc3nc12	-12.1%	-8.5%	i	i	0.5%	i
O=C(Nc1ccc(Cl)cc1)Nc1nccs1	-8.1%	-12.8%	2.59µM*	?	-22.0%	4.61µM*
CN1CCN(c2ccc([N+](=O)[O-])c(NCc3ccco3)c2)CC1	-6.1%	1.7%	11.6µM*	i	-16.1%	i
CCOC(=O)c1c(/N=C/c2c(O)n(-c3cccc(C)c3)c(=O)[nH]c2=O)sc2c1CCCC2	-8.4%	7.1%	i	i	0.0%	i
Nc1c(C(=O)NCCCc2ccccc2)c2nc3ccccc3nc2n1Cc1cccs1	?	11.0%	14.6µM*	i	-20.0%	?
O=C(N/N=C/c1c(O)n(CCc2ccccc2)c(=O)[nH]c1=O)c1ccccc1O	/	-1.8%	?	i	-27.3%	i
On1ccccc1=S	0.282µM*	0.282µM*	?	0.316µM*	1µM*	i
CC(C)C(=O)c1cn(Cc2ccccc2C#N)c2ccccc12	-21.2%	-3.0%	?	i	0.6%	i
O=C(c1cccc2ccccc12)C1CCCN(Cc2ccon2)C1 (stereo unspecified)	-20.2%	-5.8%	i	i	2.0%	i
Cc1ccc(Cl)cc1NC(=O)Cn1c(=O)oc2cc(S(=O)(=O)N3CCCCCC3)ccc21	/	?	i	/	-56.0%	i
COc1cc(=O)n2c(c1C(=O)N(C)Cc1nonc1C)CCN(C(=O)C1C(C)(C)C1(C)C)CC2	/	/	/	i	/	/
CC(C)OC(=O)c1c(N)n(CC2CCCO2)c2nc3ccccc3nc12 (stereo unspecified)	-16.2%	-38.5%	?	/	-21.6%	i
Clc1ccc(-c2csc3ncnc(Sc4nnnn4C4CC4)c23)cc1	/	?	?	/	-99.0%	?
CCCCCn1c(=O)c(C(=O)Nc2ncccc2C)c(O)c2ccccc21	-6.1%	16.4%	5.17µM*	i	-7.4%	i
COc1nc2ccccc2c(=O)n1-c1ccc(C)cc1	7.0%	0.0%	?	i	3.3%	i
CCC(=NCCc1c[nH]c2ccccc12)c1c(O)n(-c2ccc(C)cc2)c(=O)[nH]c1=O	-4.2%	-4.5%	20.6µM*	i	-22.5%	i
Fc1ccc(N2CCN(c3ncnc4c3nc3n4CCCCC3)CC2)cc1	-15.3%	?	i	i	3.3%	?
O=C(CNC(=O)OCc1ccccc1)Nc1ccc(Br)cc1C(=O)c1ccccc1	6.0%	?	10.3µM*	i	2.7%	?
CCCCOP(=O)(c1ccc(N(C)C)cc1)C(Nc1ccccc1)c1ccccc1 (stereo unspecified)	?	15.8µM*	3.66µM*	?	-95.5%	?
COc1cccc2c1C(=O)c1c(O)c3c(c(O)c1C2=O)C[C@@](O)(C(=O)CO)CC3OC1CC(N2CCOC(OC)C2)C(O)C(C)O1 (stereo partly specified)	28.2µM*	/	/	44.7µM*	/	/
CCCCCCC(=O)N/N=C/c1c(O)n(CCc2ccccc2)c(=O)[nH]c1=O	17.8µM*	-17.5%	i	?	-12.7%	?
O=c1c2ccccc2nc(N2CCCC2)n1-c1ccc(Cl)cc1	-18.9%	-22.7%	23.1µM*	i	-23.7%	?
O=[N+]([O-])c1ncc[nH]1	-2.8%	/	/	/	/	/
SMILES	ATXN2 expr inh	TGFb inhibitor	KB-V1 cytotox	S2 tox	HepG2 tox	KB-3-1 tox
CC12CC[C@H]3[C@@H](CCC4(O)C[C@H](O)CCC34/C=N/NC(=O)c3ccccc3F)C1(O)CCC2C1=CC(=O)OC1 (stereo partly specified)	?	2.4%	i	?	-27.2%	18.4µM*
C=CC[C@]1(O)CC[C@H]2[C@@H]3CCC4=CC(=O)CCC4=C3C=C[C@@]21C	1.1%	/	/	i	/	/
OC(CN1CC=C(c2ccccc2)CC1)c1ccccc1 (stereo unspecified)	2.0%	-1.2%	i	i	-2.7%	i
O=Nc1c(O)c2ccccc2c2ccccc12	7.94µM*	2.24µM*	16.4µM*	15.8µM*	2.82µM*	4.61µM*
CC(C)(N)Cc1ccccc1Cl	8.4%	/	/	i	/	/
CC1(C)C(=O)CC[C@]2(C)C3C(=O)C=C4[C@H]5C[C@@](C)(C(=O)O)CC[C@]5(C)CC[C@]4(C)[C@]3(C)CC[C@@H]12 (stereo partly specified)	4.8%	?	i	i	5.6%	i
O=C(CCl)Nc1nccs1	/	11.2µM*	?	?	11.2µM*	?
Oc1ccc(-[n+]2c(-c3ccccc3)cc(-c3ccccc3)cc2-c2ccccc2)cc1	12.6µM*	?	i	?	-34.6%	i
CCOc1ccc(N(C(C)C(=O)Nc2cc(Cl)ccc2OC)S(C)(=O)=O)cc1 (stereo unspecified)	-17.8%	?	?	?	-14.1%	3.66µM*
CCCC12CN3CCN(CC(C3)/C1=N\NC(=O)c1ccncc1)C2	-13.4%	-19.4%	i	i	5.6%	i
O=Cc1cn(Cc2cccc([N+](=O)[O-])c2)c2ccccc12	0.447µM*	0.708µM*	?	?	-46.2%	?
Cc1cccc(Cn2cc(C=O)c3ccccc32)c1	?	1.12µM*	i	i	-34.8%	18.4µM*
CCOC(=O)c1c(C)[nH]c(C)c1S(=O)(=O)N1CCC(C(=O)N2CCN(c3cccc(Cl)c3)CC2)CC1	4.7%	?	?	i	-4.0%	i
CC(C)Oc1ccc(CNC(=O)Oc2ccccc2)cc1	?	-20.6%	i	?	-20.7%	?
CN(CCc1ccccc1)Cc1c[nH]c2ccccc12	/	14.1µM*	?	?	11.2µM*	?
